# Laboratory results published in PubChem BioAssay AID624405 (Broad Institute, 2012).
# In all, about 1,900 compounds went through this assay and about 250 (13%) were called active. Roughly 4% stayed inconclusive and do not appear here.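 How the source made its calls: active means fitted curve reaches 40% rescue activity at or below the top valid dose, in every test run; inconclusive means test runs disagree, some active and some inactive; inactive means every run misses the threshold or moves the wrong way.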 These entries were drawn from the full list. Where a call stands in place of a potency, no number is given. Potency and affinity values are given separately.
# Assay: suppressors of statin myotoxicity in myotubes, dose response, cell-based, C2C12 myotubes, ATP luminescence, cherry pick (AID 624405);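 further: myotubes are challenged with simvastatin at 10 µM to lower ATP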
# Settings: C2C12 myotubes + simvastatin, 48 h, scaled: DMSO wells 0, geranylgeraniol wells 100; series mostly up to 19.5 µM
row,SMILES,outcome
1,C/C=C/c1ccc2c(c1)O[C@@H](CN(C)C(=O)NC1CCCCC1)[C@@H](C)CN([C@@H](C)CO)S2(=O)=O,inactive
2,O=C(O)CC(c1ccccc1)n1cccc1 (configuration not stated),inactive
3,O=C(CN1CCN(C(=O)c2ccco2)CC1)Nc1cc(C(F)(F)F)ccc1Cl,inactive
4,COc1ccc(NC(=O)Nc2ccc3c(c2)C(=O)N([C@H](C)CO)C[C@H](C)[C@H](CN(C)Cc2ccc(C(F)(F)F)cc2)OCCCC[C@@H](C)O3)cc1,inactive
5,CCn1ncc(Br)c1C(=O)Nc1cc(C(=O)OC)ccc1C(=O)OC,inactive
6,O=C(C[C@@H]1CC[C@H]2[C@@H](COC[C@@H](O)CN2Cc2ccc(Oc3ccccc3)cc2)O1)Nc1nccs1,inactive
7,O=C(C[C@@H]1CC[C@@H]2[C@H](COC[C@H](O)CN2Cc2ccc(C(F)(F)F)cc2)O1)NCCc1ccccc1,inactive
8,O=C(C[C@H]1CC[C@H]2[C@@H](COC[C@H](O)CN2Cc2ccc(Oc3ccccc3)cc2)O1)N1CCCCC1,inactive
9,O=C(C[C@H]1CC[C@H]2[C@@H](COC[C@@H](O)CN2Cc2ccc(Oc3ccccc3)cc2)O1)N1CCCCC1,inactive
10,CC(C)NC(=O)Nc1cccc2c1O[C@H](CN(C)Cc1ccc(-c3ccccc3)cc1)[C@@H](C)CN([C@@H](C)CO)C2=O,inactive
11,Cc1ccc(S(=O)(=O)NCCN=C(CN2CCCC2)NS(=O)(=O)c2ccc(C)cc2)cc1,inactive
12,CC(=O)OC1CC(n2ccc(NC(=O)c3ccccc3)nc2=O)OC1CO (configuration not stated),inactive
13,COc1ccc2oc(=O)cc(CN3CCN(Cc4ccc(OC)c(OC)c4OC)CC3)c2c1,inactive
14,C[C@@H]1CN([C@@H](C)CO)C(=O)Cc2cc(N(C)C)ccc2O[C@H]1CN(C)Cc1ccc2c(c1)OCO2,inactive
15,O=c1c2ccccc2ncn1Cc1nc2ccccc2s1,inactive
16,COc1ccc(Cc2nc(C(=O)Nc3ccc(OC)cc3)cs2)cc1,inactive
17,C[C@@H]1CCCCO[C@@H](CN(C)C(=O)Nc2cccc3ccccc23)[C@@H](C)CN([C@@H](C)CO)C(=O)c2cc(NS(=O)(=O)c3ccc(Cl)cc3)ccc2O1,inactive
18,COc1cccc(C#Cc2ccc3c(c2)O[C@H](CN(C)C(=O)c2ccccn2)[C@H](C)CN([C@H](C)CO)S3(=O)=O)c1,inactive
19,Cc1ccc(S(=O)(=O)N(C)c2ccc(C(=O)O)cc2)cc1,inactive
20,CCC1(C)Cc2c(sc3nc(NN)n(C)c(=O)c23)CO1 (configuration not stated),inactive
21,C[C@H]1CN([C@@H](C)CO)C(=O)c2cc(C3=CCCCC3)cnc2O[C@H]1CN(C)Cc1ccccc1F,inactive
22,C[C@@H]1CN([C@@H](C)CO)C(=O)c2cc(C#CC3CCCCC3)cnc2O[C@H]1CN(C)S(=O)(=O)c1ccc(F)cc1,inactive
23,C[C@@H]1CN([C@H](C)CO)C(=O)Cc2cc(NC(=O)CCCCCC(=O)Nc3ccccc3N)ccc2O[C@H]1CN(C)Cc1ccc(Oc2ccccc2)cc1,inactive
24,C[C@H]1CN([C@@H](C)CO)C(=O)Cc2cc(NC(=O)CCCCCC(=O)Nc3ccccc3N)ccc2O[C@@H]1CN(C)Cc1ccc(Oc2ccccc2)cc1,inactive

row,SMILES,outcome
1,O=C(c1ccco1)N(Cc1ccco1)c1ccc(O)cc1,inactive
2,C[C@H]1CCCCO[C@H](CN(C)S(=O)(=O)c2ccc(Cl)cc2)[C@@H](C)CN([C@@H](C)CO)C(=O)c2cc(NS(C)(=O)=O)ccc2O1,inactive
3,COCCNC(=O)CSc1nc2ccccc2c2nc(C)nn12,inactive
4,C[C@H](CO)N1C[C@H](C)[C@@H](CN(C)Cc2ccc(-c3ccccc3)cc2)Oc2ccc(NC(=O)Cn3cnnn3)cc2CC1=O,inactive
5,C[C@@H]1CN([C@@H](C)CO)C(=O)c2cc(C#Cc3ccc(F)cc3)cnc2O[C@H]1CN(C)C(=O)c1ccccc1F,inactive
6,COc1ccc(S(=O)(=O)Nc2ccc3c(c2)C(=O)N([C@H](C)CO)C[C@H](C)[C@H](CN(C)Cc2ccc(Cl)c(Cl)c2)OCCCC[C@@H](C)O3)cc1,inactive
7,CN1C(=O)c2cc(NC(=O)c3cscn3)ccc2OC[C@H]2O[C@H](CC(=O)NCc3ccc(Cl)c(Cl)c3)CC[C@H]21,inactive
8,COc1ccc(S(=O)(=O)Nc2ccc3c(c2)CC(=O)N([C@H](C)CO)C[C@@H](C)[C@H](CN(C)Cc2ccc(Cl)c(Cl)c2)O3)cc1,inactive
9,CC(C)(Oc1ccc(Cl)cc1)C(=O)NCc1ccco1,inactive
10,CN1CCN(c2ccc(NC(=S)NC(=O)c3cccc4c(Br)cccc34)cc2)CC1,inactive
11,C[C@@H]1CCCCO[C@@H](CN(C)C(=O)Nc2ccc(C(F)(F)F)cc2)[C@H](C)CN([C@@H](C)CO)C(=O)c2cc(NC(=O)c3ccccc3)ccc2O1,inactive
12,Cc1ccc(S(=O)(=O)N(C)C[C@H]2Oc3ccc(NC(=O)Cc4ccccc4)cc3CC(=O)N([C@@H](C)CO)C[C@@H]2C)cc1,inactive
13,C[C@@H]1CCCCO[C@H](CN(C)S(=O)(=O)c2ccc(Cl)cc2)[C@@H](C)CN([C@@H](C)CO)C(=O)c2cc(NS(C)(=O)=O)ccc2O1,inactive
14,COc1ccc(C(=O)c2ccc(OC)cc2O)c(O)c1,inactive
15,C[C@H](CO)N1C[C@H](C)[C@H](CN(C)Cc2ccc(C(F)(F)F)cc2)Oc2ccc(NC(=O)CCCCCC(=O)Nc3ccccc3N)cc2CC1=O,inactive
16,C[C@H]1CN([C@@H](C)CO)C(=O)Cc2cc(NC(=O)CCCCCC(=O)Nc3ccccc3N)ccc2O[C@@H]1CN(C)Cc1ccc(C(F)(F)F)cc1,inactive
17,Cc1onc(-c2ccccc2)c1C(=O)OCC(=O)Nc1ccc2c(c1)OCO2,inactive
18,Cc1ccc(NC(=O)C(=S)NCc2ccco2)cc1,inactive
19,FC(F)(F)c1cccc(-c2nnc(-c3ccccc3)c(N3CCOCC3)n2)c1,inactive
20,Cc1ccc(Nc2cc(=O)[nH]c(=O)[nH]2)c(C)c1,inactive
21,COCC(=O)N1C[C@H]2[C@@H](c3ccccc31)[C@@H](CO)N2Cc1ccc(OC)cc1,inactive
22,CCCNC(=O)N(C)C[C@@H]1Oc2cc(-c3ccccc3)ccc2S(=O)(=O)N([C@@H](C)CO)C[C@@H]1C,inactive
23,CC(C)NC(=O)Nc1ccc2c(c1)C(=O)N([C@@H](C)CO)C[C@H](C)[C@H](CN(C)Cc1ccccc1)O2,inactive
